We go through 8 molecules from PubChem BioAssay (NCATS).

Structures are written as SMILES. Results filed as inconclusive are left out. The source made the active and inactive calls. Unless noted, the rule behind the calls is not given here.

A short description of experiment [1]: High-throughput drug toxicity screening in the BPDCN cell line Gen2.2 (AID 1224824).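 Note: cells exposed to compounds for 48 h before reading.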 Conditions: Gen2.2 BPDCN cells; at 45.8 µM (top of the series) unless noted. In outline: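 CellTiter-Glo luminescence read after 48 h compound exposure at 37 C defines viability; percent activity set with DMSO as 100% and bortezomib (9.2 uM final) as 0%. 500 exponentially growing cells per well, RPMI plus 10% FBS.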

A short description of experiment [2]: High-throughput drug toxicity screening in the BPDCN cell line Cal-1 (AID 1224825). Conditions: Cal-1 BPDCN cell viability, qHTS; at 45.8 µM (top of the series) unless noted. In outline: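 CellTiter-Glo luminescence after 48 h compound exposure; percent activity scaled with DMSO as 100% and bortezomib (9.2 uM final) as 0%. Cal-1 cells seeded at 500/well in RPMI, 10% FBS, no phenol red.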
A general note: In qHTS, concentration-response curves come from the screen itself.

The nature of experiment [3]: qHTS assay for measurement of the activity of small molecule inhibitors on Zika virus induced Caspase-3 activity in human iPSC derived neural progenitor cells (hNPCs) (AID 1224857; active = well fitted curve in the direction sought with a large enough effect; an effect the other way counts as inactive or inconclusive; note: nearly all actives have a fitted effect of over 65% in size; note: potency is the fitted concentration of half-maximal effect). An outline of the steps:
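In medium with heparin 2 ug/ml and cyclopamine 2 uM, hNPCs (350 cells/well) received compound for one hour and then Zika virus at 2 FFU/cell; caspase activity was measured by Caspase-Glo 3/7 luminescence 6 h post-infection.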

Experiment [4] in a line: qHTS Screen of the MIPE 4.0 Collection Against Ewings Sarcoma (RDES) (AID 1259252; active = well fitted curve in the direction sought with a large enough effect; an effect the other way counts as inactive or inconclusive; note: nearly all actives have a fitted effect of over 35% in size; note: potency is the fitted concentration of half-maximal effect). An outline of the steps: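 Dose series incubated 48 h with cells in RPMI plus 5% FBS, glutamine and penicillin/streptomycin; cell viability then quantified via CellTiter-Glo.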
A short description of experiment [5]: qHTS Assay for Identifying Gametocytocidal Compounds (AID 743244; active = well fitted curve in the direction sought with a large enough effect; an effect the other way counts as inactive or inconclusive; note: potency is the fitted concentration of half-maximal effect;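 for max response: % is set by controls: 0 for no effect and ±100 for the full control effect; actives lower the fluorescent signal which means gametocytes are killed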). Conditions: P. falciparum 3D7 stage III-V gametocytes, alamarBlue, 72 h; max response: stronger effect = lower value. In outline:
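In this qHTS viability screen, late-stage 3D7 gametocytes are incubated with compound for 72 h, then with alamarBlue for 24 h; reduced resorufin fluorescence marks killing.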

The nature of experiment [6]: qHTS profiling for inhibitors of Plasmodium falciparum (DD2) proliferation (AID 743323). Conditions: lower = more inhibition; at 28.7 µM (top of the series). An outline of the steps: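 SYBR Green fluorescence (ex 485, em 535 nm) of lysed cultures gives parasite DNA content; wells normalized to artemisinin (0.29 uM) and DMSO controls. Infected red cells: 0.3% parasitemia, 2.5% hematocrit, 72 h, 37 C.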

Experiment [7] is described as follows: qHTS profiling for inhibitors of Plasmodium falciparum (HB3) proliferation (AID 743324; active = well fitted curve in the direction sought with a large enough effect; an effect the other way counts as inactive or inconclusive;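 note: 100% = DMSO vehicle wells and 0% = artemisinin-treated control wells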). Conditions: Plasmodium falciparum HB3 blood-stage proliferation; at 28.7 µM (top of the series). In outline:
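SYBR Green fluorescence (485 ex/535 em) of lysed cultures, incubated overnight at room temperature in the dark, quantifies parasite DNA. Infected erythrocytes at 0.3% parasitemia and 2.5% hematocrit were exposed 72 h; values normalized to DMSO and 0.29 uM artemisinin controls.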

The nature of experiment [8]: qHTS profiling of the MIPE4 collection as inhibitors of Plasmodium falciparum (3D7) proliferation (AID 743344).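 Note: scaled between DMSO vehicle wells and 0.29 µM artemisinin as full inhibition.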 Conditions: P. falciparum 3D7 in erythrocytes, SYBR Green DNA fluorescence, 72 h; at 28.5 µM (top of the series) unless noted. In outline:
(§1)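 Parasite DNA was quantified by SYBR Green I fluorescence (ex 485, em 535 nm) after overnight lysis in saponin/Triton buffer at room temperature. Cultures at 0.3% parasitemia and 2.5% hematocrit were first exposed to compound for 72 h at 37 C; signals were normalised to artemisinin (0.29 uM) and vehicle wells.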

The nature of experiment [9]: qHTS profiling of the MIPE4 collection as inhibitors of Plasmodium falciparum (DD2) proliferation (AID 743345). Conditions: P. falciparum Dd2 in erythrocytes, SYBR Green DNA, 72 h; at 28.5 µM (top of the series) unless noted. In outline: as §1
Experiment [10] can be described thus: qHTS profiling of the MIPE4 collection as inhibitors of Plasmodium falciparum (DD2) proliferation (Rep 2) (AID 743346). As to conditions: P. falciparum Dd2 in erythrocytes, SYBR Green DNA, 72 h; at 28.5 µM (top of the series) unless noted. An outline of the steps: as §1
Experiment [11] is described as follows: qHTS profiling of the MIPE4 collection as inhibitors of Plasmodium falciparum (HB3) proliferation (AID 743347).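 Note: plate controls were DMSO vehicle wells for no effect and artemisinin wells for full effect.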 Conditions: P. falciparum HB3 in erythrocytes, SYBR Green DNA, 72 h; at 28.5 µM (top of the series) unless noted. An outline of the steps:
as §1

Experiment [12] in a line: qHTS assay for measurement of the activity of small molecule inhibitors on Zika virus induced Caspase-3 activity in human astrocytoma cells (AID 1224859; active = well fitted curve in the direction sought with a large enough effect; an effect the other way counts as inactive or inconclusive;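 note: plate controls were ZIKV-infected untreated cells for no effect and uninfected cells for full effect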). In outline:
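A cell-based luminescent caspase-3/7 assay used SNB-19 cells infected with ZIKV (2 FFU/cell) for 6 h following 1 h compound pretreatment.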

As to `CCC(CC)[C@H](NC(C)=O)[C@@H]1[C@H](O)[C@@H](C(=O)O)C[C@@H]1N=C(N)N`, in experiment [1], the cell viability, % of control (lower = more cytotoxic) was 81.8%. Also, the viability (% of control) in experiment [2] is 105%. In addition, the Potency result in [3] and in experiment [4] was “inactive” each time.
Consider `CC(C)(C)c1cc(C(=O)O)c(NC(=O)Nc2ccc3[nH]ncc3c2)s1`, for which, in [5], the max response was 39.1% (inactive). Besides, the activity, percent of control in [6] was found to be 95.5%. For the same molecule, the remaining proliferation (% of control), lower = more inhibition in experiment [7] is 70.8%. Also, in experiment [8], the parasite growth, % of DMSO control amounted to 74.4%. In addition, the parasite growth remaining, % of DMSO control (lower = more inhibition) in experiment [9] is 93.1%. In addition, the parasite growth, % of control (lower = inhibition) in experiment [10] stood at 81.5%. Moreover, the growth, % of control in experiment [11] is 69.6%. For the same molecule, the cell viability, % of control (lower = more cytotoxic) in [1] was 134%. In addition, the viability (% of control) in [2] worked out at 110%. In experiment [3], the Potency result is “inactive”.
In turn, `COC(=O)N[C@H](C(=O)N1CCC[C@@H]1c1ncc(-c2ccc(-c3ccc(-c4cnc([C@@H]5CCCN5C(=O)[C@@H](NC(=O)OC)C(C)C)[nH]4)cc3)cc2)[nH]1)C(C)C` returned a parasite growth, % of DMSO control in [8] of 9.52%. In addition, the parasite growth remaining, % of DMSO control (lower = more inhibition) in [9] was 9.13%. In addition, the parasite growth, % of control (lower = inhibition) in experiment [10] is 24.9%. In experiment [11], this molecule came in with a growth, % of control of 14.2%. Besides, the cell viability, % of control (lower = more cytotoxic) in experiment [1] amounted to 6.1%. In addition, the viability (% of control) in experiment [2] was 28.7%. Further, the Potency entry in [3] and in [12] was “inactive” throughout.
Turning to `COc1cc2nc(-c3ccc(N4CCN(C)CC4)cc3)nc(NCCN3CCOCC3)c2cc1OC`, the Potency in experiment [5] was 11.8 µM (active); in experiment [3], 5.9 µM (active). For the same molecule, the activity, percent of control in experiment [6] was -0.313%. For the same molecule, the remaining proliferation (% of control), lower = more inhibition in experiment [7] was -0.898%. Besides, the parasite growth, % of DMSO control in experiment [8] was found to be 5.09%. In addition, the parasite growth remaining, % of DMSO control (lower = more inhibition) in [9] was 4.83%. In addition, the parasite growth, % of control (lower = inhibition) in experiment [10] worked out at 12.1%. In experiment [11], this molecule yielded a growth, % of control of 2.87%. Besides, the cell viability, % of control (lower = more cytotoxic) in [1] was 1.57%. Further, the viability (% of control) in [2] stood at 2.25%.
`CC1(C)CCC(CN2CCN(c3ccc(C(=O)NS(=O)(=O)c4ccc(NCC5CCOCC5)c([N+](=O)[O-])c4)c(Oc4cnc5[nH]ccc5c4)c3)CC2)=C(c2ccc(Cl)cc2)C1` registered a parasite growth, % of DMSO control in experiment [8] of 18.2%. Further, in [9], the parasite growth remaining, % of DMSO control (lower = more inhibition) came out at 76.7%. In experiment [10], the parasite growth, % of control (lower = inhibition) worked out at 24.1%. This molecule had a growth, % of control in experiment [11] of 6.5%. In addition, in experiment [1], the cell viability, % of control (lower = more cytotoxic) is 37.9%. The viability (% of control) in experiment [2] was 24.1%. For the same molecule, the Potency entry in [3] and in [12] was “inactive” in each case.
`CC1(C)Cc2c(sc(NC(=S)NC(=O)c3ccccc3)c2C(=O)O)CO1` returned a parasite growth, % of DMSO control in [8] of 90.4%. Besides, in [9], the parasite growth remaining, % of DMSO control (lower = more inhibition) is 100%. Moreover, the parasite growth, % of control (lower = inhibition) in experiment [10] was found to be 110%. In [11], this molecule displayed a growth, % of control of 103%. Moreover, the cell viability, % of control (lower = more cytotoxic) in experiment [1] amounted to 100%. The viability (% of control) in experiment [2] stood at 95.7%. Besides, the Potency was 20.9 µM (active) in [3] and 29.6 µM (active) in [4].
Molecule `CC1(C)S[C@H]2[C@H](NC(=O)[C@@H](N)c3ccc(O)cc3)C(=O)N2[C@@H]1C(=O)O` came in with a parasite growth, % of DMSO control in experiment [8] of 7.42%. Further, the parasite growth remaining, % of DMSO control (lower = more inhibition) in experiment [9] was determined as 103%. Moreover, the parasite growth, % of control (lower = inhibition) in experiment [10] worked out at 8.21%. Moreover, the growth, % of control in experiment [11] worked out at 6.54%. In addition, the cell viability, % of control (lower = more cytotoxic) in experiment [1] stood at 125%. The viability (% of control) in experiment [2] is 19.4%. Further, the Potency entry in experiment [3] and in [12] was “inactive” in each case.
In the case of `CCC(=O)O[C@]1(C(=O)CO)CC[C@H]2[C@@H]3CCC4=CC(=O)CC[C@]4(C)[C@@H]3CC[C@@]21C`, the parasite growth, % of DMSO control in [8] amounted to 37.1%. Also, the parasite growth remaining, % of DMSO control (lower = more inhibition) in [9] turned out to be 93.6%. Also, in experiment [10], the parasite growth, % of control (lower = inhibition) worked out at 38.1%. The same molecule returned a growth, % of control in experiment [11] of 31%. In addition, in [1], the cell viability, % of control (lower = more cytotoxic) came to 84.6%. Besides, in [2], the viability (% of control) was 81.8%. The Potency result in [3] and in experiment [12] was “inactive” in each case.
